Source: the antibiotic and cytotoxicity screens of Wong et al. (2023)
In all, about 39,000 compounds went through this assay and about 3,300 (8.5%) were called active. The sample as a whole holds a higher share of actives than the screen did.

system: HepG2; assay: cytotoxicity call (relative viability < 0.9); conditions: 10 µM

SMILES	cytotoxicity call
C[C@@H]1CN([C@H](C)CO)C(=O)c2cccc(NC(=O)CCCCCC(=O)Nc3ccccc3N)c2O[C@@H]1CN(C)C(=O)Nc1ccc(C(F)(F)F)cc1	inactive
COc1ccc(S(=O)(=O)N(C)C[C@@H]2Oc3c(NC(=O)Nc4cccc5ccccc45)cccc3C(=O)N([C@@H](C)CO)C[C@H]2C)cc1	inactive
COc1ccc(CN(C)C[C@@H]2OCCCC[C@@H](C)Oc3ccc(NS(=O)(=O)c4ccc(OC)cc4)cc3C(=O)N([C@H](C)CO)C[C@@H]2C)cc1	inactive
C[C@H](CO)N1C[C@H](C)[C@@H](CN(C)C(=O)Nc2ccc3c(c2)OCO3)Oc2ccc(NS(C)(=O)=O)cc2C1=O	inactive
CCCCCCCCCCCCCCCCCCCC(=O)N[C@H]1CC[C@@]2(C)[C@@H](C1)C[C@@H](O)[C@@H]1[C@@H]2C[C@H](O)[C@]2(C)[C@@H]([C@H](C)CCC(=O)O)CC[C@@H]12	inactive
C[C@H]1CCCCO[C@@H](CN(C)Cc2ccncc2)[C@@H](C)CN([C@@H](C)CO)C(=O)c2cc(NC(=O)Nc3ccc(F)cc3)ccc2O1	inactive
CCCCCCCc1c(C)c(O)cc2c1[nH]c1ccccc12	inactive
C[C@@H]1CCCCO[C@@H](CN(C)Cc2ccncc2)[C@@H](C)CN([C@@H](C)CO)C(=O)c2cc(NC(=O)C3CCCCC3)ccc2O1	inactive
CCc1nc2ccc(C(=O)NCc3ccc(OC)cc3)cn2c1N(CC)Cc1cccc(Br)c1	inactive
O=C1O[C@@H](c2ccccc2)[C@@H](c2ccccc2)N2[C@@H](c3ccc(OCCO)cc3)[C@]3(C(=O)Nc4ccc(C#CC5(O)CCCCCC5)cc43)[C@@H](C(=O)NC[C@H](O)c3ccccc3)[C@H]12	inactive
COc1ccccc1S(=O)(=O)N1C[C@@H](O)COC[C@@H]2O[C@@H](CC(=O)O)CC[C@H]21	inactive
C[C@@H]1CCCCO[C@@H](CN(C)Cc2ccncc2)[C@@H](C)CN([C@H](C)CO)C(=O)c2cc(NS(C)(=O)=O)ccc2O1	inactive
C[C@@H]1CCCCO[C@@H](CN(C)S(=O)(=O)c2ccc(F)cc2)[C@@H](C)CN([C@H](C)CO)C(=O)c2cc(NC(=O)Nc3ccc(F)cc3)ccc2O1	inactive
C[C@H](CO)N1C[C@H](C)[C@H](CN(C)C(=O)Nc2ccc3c(c2)OCO3)Oc2c(NC(=O)Nc3ccc(C(F)(F)F)cc3)cccc2C1=O	active
C[C@@H]1CN([C@H](C)CO)C(=O)Cc2cc(NC(=O)C3CC3)ccc2O[C@@H]1CN(C)S(=O)(=O)c1cn(C)cn1	inactive
COc1cccc(NC(=O)N[C@@H]2C=C[C@H](CC(=O)N3CCN(C)CC3)O[C@H]2CO)c1	inactive
Cc1n[nH]c(C)c1N	inactive
COC1=C(OC)C(=O)C(C/C=C(\C)CC/C=C(\C)CC/C=C(\C)CC/C=C(/C)CC/C=C(\C)CC/C=C(\C)CC/C=C(\C)CC/C=C(\C)CC/C=C(\C)CCC=C(C)C)=C(C)C1=O	inactive
C[C@@H]1CCCCO[C@H](CN(C)C(=O)Nc2ccccc2)[C@@H](C)CN([C@@H](C)CO)C(=O)c2cc(NS(=O)(=O)c3cccs3)ccc2O1	active
COc1cccc(S(=O)(=O)N[C@H]2C=C[C@H](CC(=O)NC3CCC3)O[C@H]2CO)c1	inactive
C[C@H]1CN([C@@H](C)CO)C(=O)c2cccc(NC(=O)Nc3ccccc3)c2O[C@@H]1CN(C)C(=O)Nc1cccc2ccccc12	inactive
C[C@@H]1CN([C@H](C)CO)C(=O)c2cccc(NC(=O)c3ccc(-c4nccs4)cc3)c2O[C@@H]1CN(C)Cc1ccc(C(=O)Nc2ccccc2N)cc1	active
CC(C)Sc1n[nH]c(=O)[nH]c1=O	inactive
COCCOC(=O)N1C(=O)[C@@]2(c3cc(C#Cc4ccc(OC)cc4)ccc31)[C@H](c1ccccc1OCCO)N1[C@H](c3ccccc3)[C@H](c3ccccc3)OC(=O)[C@H]1[C@@H]2C(=O)NC[C@H](O)c1ccccc1	inactive

SMILES	cytotoxicity call
COc1cc2c(cc1OC)C1C(=O)c3ccc4c(c3OC1CO2)C=CC(C)(C)O4 (configuration not stated)	active
C[C@H](CO)N1C[C@H](C)[C@H](CN(C)CC2CC2)Oc2ccc(NS(=O)(=O)c3ccc(F)cc3)cc2C1=O	inactive
O=C(C[C@H]1CC[C@H]2[C@@H](COC[C@@H](O)CN2C(=O)Nc2ccc(Cl)cc2)O1)NCCc1ccncc1	active
CN(C)CC(=O)N[C@H]1C=C[C@@H](CC(=O)NCCN2CCCCC2)O[C@@H]1CO	active
C[C@H]1CN([C@@H](C)CO)C(=O)Cc2cc(NC(=O)CCCCCC(=O)Nc3ccccc3N)ccc2O[C@@H]1CN(C)Cc1ccc(C(F)(F)F)cc1	inactive
C[C@H]1CN([C@@H](C)CO)C(=O)CCCn2nncc2CO[C@H]1CN(C)C(=O)c1ccc(N2CCN(C)CC2)cc1	inactive
C[C@H]1CN([C@@H](C)CO)C(=O)c2cccc(NC(=O)Nc3cccc4ccccc34)c2O[C@H]1CN(C)Cc1ccc(C(=O)Nc2ccccc2N)cc1	active
COc1ccc(CN(C)C[C@@H]2OCCCC[C@H](C)Oc3ccc(NC(=O)Nc4cccc5ccccc45)cc3C(=O)N([C@H](C)CO)C[C@H]2C)cc1	active
C=C1CCC2C(C)(CO)C(O)CCC2(C)C1CC=C1C(=O)OCC1O (configuration not stated)	active
C[C@H]1CN([C@@H](C)CO)C(=O)Cc2cc(NC(=O)Cc3cn(C)c4ccccc34)ccc2O[C@H]1CN(C)Cc1ccc(-c2ccccc2)cc1	inactive
COc1ccc(C#Cc2ccc([C@H]3[C@H](CO)N4CCCCN(S(=O)(=O)c5cn(C)cn5)C[C@@H]34)cc2)cc1	inactive
C[C@H]1CN([C@@H](C)CO)C(=O)c2cc(NS(=O)(=O)c3cn(C)cn3)ccc2O[C@@H]1CN(C)S(=O)(=O)c1ccc(Cl)cc1	inactive
O=C(NCCCN1CCOCC1)Nc1ccc(Cc2ccc(NC(=O)NCCCN3CCOCC3)cc2)cc1	inactive
Cc1noc(C)c1NC(=O)Nc1ccc2c(c1)CC(=O)N([C@H](C)CO)C[C@H](C)[C@H](CN(C)CC1CC1)O2	inactive
CN(C)CCCNC(=O)C[C@@H]1C=C[C@H](NS(=O)(=O)c2ccccc2)[C@H](CO)O1	inactive
CC(C)(C)S(=O)N1Cc2cc(C(=O)N3CCN(Cc4ccccc4)CC3)nc(-c3cccc(-c4cc5ccccc5o4)c3)c2[C@H]1CCO (some centres not stated)	active
O=C(C[C@H]1C[C@@H]2c3cc(NC(=O)c4ccc5c(c4)OCO5)ccc3O[C@@H]2[C@@H](CO)O1)NCCN1CCCCC1	inactive
Cc1ccc(S(=O)(=O)N(C)C[C@H]2OCCCC[C@@H](C)Oc3ccc(NC(=O)C4CCCCC4)cc3C(=O)N([C@H](C)CO)C[C@H]2C)cc1	inactive
C[C@H](CO)N1C[C@H](C)[C@@H](CN(C)S(=O)(=O)c2cccs2)Oc2ccc(NC(=O)Cn3cnnn3)cc2C1=O	inactive
C[C@H](CO)N1C[C@H](C)[C@H](CN(C)C(=O)Nc2cccc3ccccc23)Oc2ncc(-c3ccc(F)cc3)cc2C1=O	inactive
CC(=O)Nc1ccc(OC(C)=O)cc1	inactive
Cc1cc(C(=O)Nc2cccc3c2O[C@@H](CN(C)C(=O)NC2CCCCC2)[C@H](C)CN([C@H](C)CO)C3=O)n(C)n1	inactive
COc1ccc(S(=O)(=O)Nc2ccc3c(c2)C(=O)N([C@@H](C)CO)C[C@H](C)[C@H](CN(C)Cc2ccc(C(F)(F)F)cc2)OCCCC[C@@H](C)O3)cc1	inactive
